Records with an inconclusive call do not appear. The source made the active and inactive calls. Unless noted, calls come from the whole dose curve; as a rule, active = well fitted curve in the direction sought with a large enough effect in the repeat runs; inconclusive = weak or mixed curves; inactive = no such curve, though single readings can be large; an effect the other way counts as inactive or inconclusive.
Tests used:
[1] = A CellTox Green Cytotoxicity Assay to monitor cytotoxicity in HEK293 cells - 32 hour (AID 1224881); note: nearly all actives have a fitted effect of over 40% in size
Summary of the method: (§1)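 Tox21 screen in HEK293: membrane-impermeant cyanine dye fluoresces on binding dead-cell DNA; compound pinned 5 h post-seeding, plates held at 37 C, signal read repeatedly through 40 h.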

[2] = A CellTox Green Cytotoxicity Assay to monitor cytotoxicity in HepG2 cells - 0 hour (AID 1224882); note: nearly all actives have a fitted effect of over 35% in size
Summary of the method: (§2)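 Measurements at 0, 8, 16, 24, 32 and 40 h of treatment captured CellTox Green fluorescence in HepG2 cells that had been co-plated with reagent and preincubated 5 h at 37 C/5% CO2.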

[3] = A CellTox Green Cytotoxicity Assay to monitor cytotoxicity in HepG2 cells - 32 hour (AID 1224883); note: nearly all actives have a fitted effect of over 50% in size
Summary of the method: as §2

[4] = A CellTox Green Cytotoxicity Assay to monitor cytotoxicity in HEK293 cells - 8 hour (AID 1224884); note: nearly all actives have a fitted effect of over 35% in size
Summary of the method: as §1

[5] = qHTS RealTime-Glo MT Cell Viability Assay in HepG2 cells - 16 hour (AID 1224885); note: nearly all actives have a fitted effect of over 50% in size
Summary of the method: (§3)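 HepG2 cells (600/well) were dispensed with RealTime-Glo reagents, incubated 5 h at 37 °C, then treated with compounds in DMSO for up to 40 h. Nonlytic NanoLuc luminescence reflecting viable cells was read at each stated time point.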

[6] = qHTS RealTime-Glo MT Cell Viability Assay in HEK293 cells - 24 hour (AID 1224886); note: top concentration of the series differs between compounds; nearly all actives have a fitted effect of over 50% in size
Summary of the method: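 HEK293 cells seeded with NanoLuc/prosubstrate reagent, rested 5 h at 37 C, then dosed and kept at 37 C up to 40 h. Nonlytic real-time luminescence from viable cells read at 0, 8, 16, 24, 32 and 40 h.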

[7] = qHTS RealTime-Glo MT Cell Viability Assay in HEK293 cells - 8 hour (AID 1224887); note: top concentration of the series differs between compounds; nearly all actives have a fitted effect of over 50% in size
Summary of the method: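 HEK293 + NanoLuc + prosubstrate, 600 cells/well; 5 h, 37 C/5% CO2; compound 23 nL in DMSO by pintool; 37 C; luminescence read at 0, 8, 16, 24, 32 and 40 h time points.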

[8] = A CellTox Green Cytotoxicity Assay to monitor cytotoxicity in HEK293 cells - 16 hour (AID 1224888); note: nearly all actives have a fitted effect of over 35% in size
Summary of the method: as §1

[9] = qHTS RealTime-Glo MT Cell Viability Assay in HepG2 cells - 0 hour (AID 1224889); note: nearly all actives have a fitted effect of over 50% in size
Summary of the method: as §3

[10] = A CellTox Green Cytotoxicity Assay to monitor cytotoxicity in HepG2 cells - 8 hour (AID 1224890); note: nearly all actives have a fitted effect of over 45% in size
Summary of the method: as §2

[11] = qHTS assay to identify small molecule antagonists of the estrogen receptor alpha (ER-alpha) signaling pathway using the BG1 cell line in the presence of 0.1 nM 17-beta-estradiol - cell viability counter screen (AID 1259241); note: nearly all actives have a fitted effect of over 40% in size
Summary of the method: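 Estradiol-stimulated (0.1 nM) VM7Luc4E2 cells exposed to compounds 22 hr; viability measured by fluorescence of cleaved CellTiter-Fluor substrate after 30 min.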

[12] = qHTS assay to identify small molecule antagonists of the androgen receptor (AR) signaling pathway using the MDA cell line in the presence of 0.5 nM R1881 - cell viability counter screen (AID 1259242); note: nearly all actives have a fitted effect of over 45% in size
Summary of the method: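 Concentration-response screen of compounds for toxicity in MDA-kb2 reporter cells: 16 hr at 37C with 0.5 nM R1881, endpoint live-cell protease fluorescence measured in the reporter wells.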

[13] = qHTS assay to identify small molecule HDAC inhibitors (AID 1259364);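 note: wild-type HCT-116 cells with endogenous class I/II HDAC activity; top concentration of the series differs between compounds; nearly all actives have a fitted effect of over 45% in size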
Summary of the method: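 Screening used wild-type human colon HCT-116 cells incubated overnight, dosed with compounds for 2 hours, and assayed with a homogeneous luminogenic HDAC I/II reagent for 30 minutes at room temperature.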

[14] = qHTS assay to identify small molecule HDAC inhibitors - cell viability counter screen (AID 1259365)
Summary of the method: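 After overnight seeding at 1,500 cells per well, wild-type HCT-116 cultures took up compounds in DMSO for 2hr at 37 C. Viable cell content came from luminescence with CellTiter-Glo.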

[15] = qHTS assay to identify small molecule agonists of the sonic hedgehog signaling (Shh) pathway - cell viability counter screen (AID 1259366); note: nearly all actives have a fitted effect of over 50% in size
Summary of the method: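 Same-well cytotoxicity read. Gli1-Luc reporter 3T3 cells; compounds 24hr, 37C/5% CO2; CellTiter-Fluor fluorescence.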

[16] = qHTS assay to identify small molecule antagonists of the sonic hedgehog signaling (Shh) pathway - cell viability counter screen (AID 1259367); note: nearly all actives have a fitted effect of over 55% in size
Summary of the method: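 Tox21 library chemicals were tested on a Gli1-Luc NIH/3T3 clone (2,000 cells/well) stimulated by conditioned medium; viability was quantified as fluorescence from CellTiter-Fluor reagent added at 23 hr.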

[17] = qHTS assay to identify small molecule agonists of the sonic hedgehog signaling (Shh) pathway (AID 1259368; calls by dose curve;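 note: NIH/3T3-derived 3T3Gli1-Luc cells carrying a stable Gli1-driven firefly luciferase reporter; series mostly up to about 92 µM; nearly all actives have a fitted effect of over 15% in size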)
Summary of the method: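 Hedgehog pathway agonism scored by increased firefly luciferase luminescence in 3T3Gli1-Luc cells treated 24 hr at 37 C; detection used a 30 min room-temperature reagent incubation.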

[18] = target: Estrogen receptor (Homo sapiens) (UniProt P03372); test: qHTS assay to identify small molecule antagonists of the estrogen receptor alpha (ER-alpha) signaling pathway using the BG1 cell line in the presence of 0.1 nM 17-beta-estradiol (AID 1259244); note: nearly all actives have a fitted effect of over 50% in size
Estrogen receptor (Homo sapiens), sequence (P03372 whole entry, looked up): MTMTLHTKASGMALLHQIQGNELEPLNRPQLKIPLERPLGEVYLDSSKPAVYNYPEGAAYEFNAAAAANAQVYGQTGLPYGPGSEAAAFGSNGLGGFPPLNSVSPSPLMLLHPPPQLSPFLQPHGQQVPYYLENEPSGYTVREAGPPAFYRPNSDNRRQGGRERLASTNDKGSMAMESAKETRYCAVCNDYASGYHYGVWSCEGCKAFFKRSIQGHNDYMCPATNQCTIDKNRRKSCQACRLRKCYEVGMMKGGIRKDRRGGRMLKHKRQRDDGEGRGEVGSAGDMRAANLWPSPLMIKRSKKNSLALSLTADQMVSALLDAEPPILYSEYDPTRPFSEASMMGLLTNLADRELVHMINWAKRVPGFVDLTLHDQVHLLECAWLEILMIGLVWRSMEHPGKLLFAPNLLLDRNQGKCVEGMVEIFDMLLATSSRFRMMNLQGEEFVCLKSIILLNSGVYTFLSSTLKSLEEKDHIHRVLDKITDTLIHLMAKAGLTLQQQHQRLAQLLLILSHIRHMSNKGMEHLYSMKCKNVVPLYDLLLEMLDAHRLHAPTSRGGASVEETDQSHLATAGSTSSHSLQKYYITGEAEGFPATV
Summary of the method: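 Compounds were tested against 0.1 nM (final) 17beta-estradiol in VM7Luc4E2 cells, which express full-length ER-alpha and an ERE-luciferase reporter; luminescence was recorded following 22 h exposure.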

[19] = target: Androgen receptor (Homo sapiens) (UniProt P10275); test: qHTS assay to identify small molecule antagonists of the androgen receptor (AR) signaling pathway using the MDA cell line in the presence of 0.5 nM R1881 (AID 1259243); note: nearly all actives have a fitted effect of over 50% in size
Androgen receptor (Homo sapiens), sequence (P10275 whole entry, looked up): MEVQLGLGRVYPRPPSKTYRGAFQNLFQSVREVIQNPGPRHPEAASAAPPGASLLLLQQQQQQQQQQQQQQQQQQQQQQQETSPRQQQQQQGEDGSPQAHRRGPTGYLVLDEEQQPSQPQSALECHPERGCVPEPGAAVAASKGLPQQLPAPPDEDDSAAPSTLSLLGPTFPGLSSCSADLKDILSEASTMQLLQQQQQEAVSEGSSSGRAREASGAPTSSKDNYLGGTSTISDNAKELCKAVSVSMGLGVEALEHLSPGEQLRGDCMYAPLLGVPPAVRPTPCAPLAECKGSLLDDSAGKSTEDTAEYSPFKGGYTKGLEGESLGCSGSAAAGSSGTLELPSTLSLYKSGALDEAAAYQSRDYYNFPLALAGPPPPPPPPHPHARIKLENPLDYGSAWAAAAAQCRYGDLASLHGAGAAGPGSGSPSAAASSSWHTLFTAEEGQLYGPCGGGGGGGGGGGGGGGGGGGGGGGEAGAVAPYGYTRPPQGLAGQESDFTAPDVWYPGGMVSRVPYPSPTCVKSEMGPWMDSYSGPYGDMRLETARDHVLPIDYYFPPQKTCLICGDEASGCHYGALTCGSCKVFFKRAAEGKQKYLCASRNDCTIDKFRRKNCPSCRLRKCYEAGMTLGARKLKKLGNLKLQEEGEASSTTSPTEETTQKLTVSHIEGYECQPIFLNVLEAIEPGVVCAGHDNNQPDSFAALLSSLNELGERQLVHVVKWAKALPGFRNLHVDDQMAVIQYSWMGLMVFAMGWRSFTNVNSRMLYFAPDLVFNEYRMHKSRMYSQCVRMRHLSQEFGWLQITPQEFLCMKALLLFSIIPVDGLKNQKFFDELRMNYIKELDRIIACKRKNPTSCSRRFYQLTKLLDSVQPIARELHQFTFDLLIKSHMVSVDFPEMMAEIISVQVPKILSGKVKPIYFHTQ
Summary of the method: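 With R1881 held at 0.5 nM (final), compound effects on MMTV-luciferase expression in MDA-kb2 cells were scored by luminescence after a 16 hr, 37C incubation.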

[20] = qHTS assay to identify small molecule phospholipidosis (PLD) inducers (AID 1259344; active = well fitted curve in the direction sought with a large enough effect; an effect the other way counts as inactive or inconclusive)
Summary of the method: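 Image-based: LipidTOX Red pit count/intensity per well and per cell; HepG2, 24 h compound at 37 C, PFA fixation, Hoechst counterstain.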

Measured: Potency

COc1c(N2CCNC(C)C2)c(F)cc2c(=O)c(C(=O)O)cn(C3CC3)c12 (stereo not given)
inactive: [1] | [2] | [3] | [4] | [5] | [6] | [7] | [8] | [9] | [10] | [11] | [12] | [13] | [14] | [15] | [16] | [17]

CC(CC=O)CC(C)(C)C (stereo not given)
inactive: [1] | [2] | [3] | [4] | [5] | [6] | [7] | [8] | [10] | [11] | [12] | [18] | [13] | [14] | [15] | [16] | [17]

CC(C)COC(=O)c1ccc(N)cc1
inactive: [1] | [2] | [3] | [4] | [5] | [6] | [7] | [8] | [9] | [10] | [12] | [18] | [14] | [15] | [16] | [17]

CC[N+](CC)(CC)CCOc1cccc(OCC[N+](CC)(CC)CC)c1OCC[N+](CC)(CC)CC
inactive: [1] | [2] | [3] | [4] | [6] | [7] | [8] | [9] | [10] | [11] | [12] | [19] | [20] | [13] | [14] | [15] | [16] | [17]

CCCCOCCOC(=O)CCCCCCCCC(=O)OCCOCCCC
inactive: [1] | [2] | [3] | [4] | [5] | [7] | [8] | [9] | [10] | [11] | [12] | [13] | [14] | [15] | [17]

CC[N+](CC)(CC(=O)Nc1c(C)cccc1C)Cc1ccccc1 (tested in a mixture with another compound)
inactive: [1] | [2] | [3] | [4] | [5] | [6] | [7] | [8] | [10] | [11] | [12] | [13] | [15] | [16] | [17]

CCO[Si](OCC)(OCC)c1ccccc1
inactive: [1] | [2] | [3] | [4] | [5] | [6] | [7] | [8] | [10] | [11] | [12] | [13] | [15] | [16] | [17]

CCOCC(C)O (stereo not given)
inactive: [1] | [2] | [3] | [4] | [5] | [7] | [8] | [9] | [10] | [11] | [12] | [18] | [13] | [14] | [15] | [16] | [17]
